# Pf growth 48h = Primary qHTS for delayed death inhibitors of the malarial parasite plastid, 48 hour incubation; P. falciparum luciferase growth in erythrocytes, 48 h; Potency, µM (top dose mostly 28.7 µM), for the others: top-dose activity change, negative = inhibition, usual class: inhibitors; actives 5.9% (n = 310,000); AID 504832, 2011; also: potency is read from the fitted curve at half-maximal effect; % is scaled to controls: 0 for no effect and ±100 for the full control effect
#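 First compound was added to culture medium, then infected red cells at 0.1% parasitemia and 2% hematocrit (final). After incubation at 37 C under 5% CO2, luciferase detection reagent was dispensed and light output recorded.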
# CHX counter = Cycloheximide Counterscreen for Small Molecule Inhibitors of Shiga Toxin. cell reporter, cycloheximide protein synthesis inhibition counterscreen. max response, %. actives 12% (n = 300,000); in the data active = max response mostly above about 13%, no sharp cut-off; inactive = mostly below about 14%; also: read at 38.3 µM for the half of the compounds with a filed dose; 0% is about no effect
# Shiga inhibitor = A qHTS for Small Molecule Inhibitors of Shiga Toxin; Vero cells, Shiga toxin protein synthesis inhibition reporter; inhibition, % at 38.7 µM; actives 9.2% (n = 290,000); in the data active = inhibition mostly above about 28%, no sharp cut-off; inactive = mostly below about 43%; also: 0% is about no effect
# Pf growth 96h = Primary qHTS for delayed death inhibitors of the malarial parasite plastid, 96 hour incubation; P. falciparum luciferase reporter growth, 96 h; Potency, µM (titrated, usually from 28.7 µM), for the others: top-dose activity change, negative = inhibition, hits mostly inhibitors; actives 6.9% (n = 320,000); AID 504834, 2011; also: potency is read from the fitted curve at half-maximal effect; % is scaled to controls: 0 for no effect and ±100 for the full control effect
#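 Erythrocytes infected with luciferase-expressing P. falciparum were dispensed at 2% hematocrit and 0.05% parasitemia (final), then incubated with compounds 96 hours at 37 C in 5% CO2. Luminescence after detection reagent addition reported growth.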
# * hit, by the source's call; i = inactive; ? = inconclusive; . = no result given; [ ] = another dose, or the depositor's remark. Only some compounds are listed: those with a hit (about 21% of all), similar ones and a draw of the others. Unless noted, calls follow the shape of the dose curve; as a rule, active = well fitted inhibition curve with a large enough effect; inconclusive = small, poorly fitted or top-dose-only effect, or another doubt; inactive = no such curve, though single readings can be large or run the other way.
SMILES,Pf growth 48h,CHX counter,Shiga inhibitor,Pf growth 96h
CC(NC(=O)NC1CCCCC1)c1ccc2c(c1)OCO2 (stereo not drawn),33%,2,14,-5%
CC(=O)c1cccc(N(C(=O)CNC(=O)c2ccco2)C(C(=O)NC2CCCC2)c2ccco2)c1 (stereo not drawn),-11%,-2,-5,15%
CCC(C(=O)N1CCN(Cc2ccc3c(c2)OCO3)CC1)n1c(=O)[nH]c2ccccc2c1=O (stereo not drawn),?,3,12,?
c1ccc(CN2CCN(Cc3cn4cccnc4n3)CC2)cc1,1%,5,96,?
O=c1c2ccccc2sn1-c1ccccc1,?,24*,25,.
O=C(/C=C\Nc1ccccn1)c1ccccc1,-53%,17,55*,i
O=C(Nc1ccccc1)Nc1nc(-c2ccc(Cl)cc2)cs1,-6%,1,-5,-6%
COC(=O)C1CCCCN1C(=O)c1ccc2oc(Cc3ccccc3)nc2c1 (stereo not drawn),-3%,67*,83*,8%
CC1(C)CC(c2nc(-c3ccc([N+](=O)[O-])cc3)cs2)CCO1 (stereo not drawn),21%,17*,43,10%
CCCC(=O)NNc1c2ccccc2nc2ccccc12,-26%,-1,2,9.3µM*
Cc1ccc(OCC(=O)N/N=C\c2ccc(C)o2)c([N+](=O)[O-])c1,0%,8,44,5.9µM*
c1ccc(-c2ccc(CNC3CC3)cc2)cc1,20%,23*,21,25%
C#CCOCCOCCOCCNc1nc(N2CCN(C(=O)CCCCCCCCCCNC(=O)Cn3cc(C[C@@H](C)O)nn3)CC2)nc(N2CCN(C(=O)CCCCCCCCCCNC(=O)[C@H](CO)n3cc(CCCSC)nn3)CC2)n1,0.15µM*,.,.,0.15µM*
Cc1ccc(NC(=O)CN2C(=O)NC3(CCCc4ccccc43)C2=O)c([N+](=O)[O-])c1 (stereo not drawn),-15%,-1,-14,1%
COc1ccc(-n2cnc3cc(NS(=O)(=O)c4ccc(C)cc4)ccc32)cc1,.,4,-8,?
Cc1cc(C(=O)CSc2nc3ccccc3[nH]2)c(C)n1Cc1ccco1,57%,84*,78*,0%
O=C(NC(c1ccccc1)c1ccccc1)c1ccc(Br)o1,?,-2,-2,.
Cc1cc(=O)oc(C)c1C(=O)OCC(=O)c1ccc2ccccc2c1,.,30*,52*,0%
CCc1ccc(NC(=S)Nn2cnnc2)cc1,17%,11,-15,9%
CC(C)(C)c1ccc(S(=O)(=O)Nc2ccc(Cc3ccncc3)cc2)cc1,?,22*,56,?
CCOC(=O)c1c(S(=O)(=O)NCC2CCN(Cc3cccc(F)c3)CC2)c(C)n(C)c1C,5%,-4,-9,-29%
CC(C)Oc1ccc(C(CC(=O)O)NC(=O)C(Sc2ccccc2)c2ccccc2)cc1 (stereo not drawn),-7%,-7,6,?
CSCCC1NC(=O)N(C(C)C(=O)Nc2cc(Cl)cc(Cl)c2)C1=O (stereo not drawn),6%,-2,-10,?
Cc1ccc(NC(=O)CSc2nnc(Cn3c(=O)sc4ccccc43)n2C)cc1Cl,8%,-2,7,11%
CC(=O)c1c(C)[nH]c(C(=O)OCC(=O)NCCc2ccc(F)cc2)c1C,?,-4,2,?
SMILES,Pf growth 48h,CHX counter,Shiga inhibitor,Pf growth 96h
CCOc1cc(-c2cc(N)n[nH]2)cc(OCC)c1OCC,13µM*,-3,0,105%
COc1ccccc1/C=C1/SC(=S)N(CCC(=O)Nc2cccnc2)C1=O,16%,36*,10*,?
Cc1cc2c(ncn2C(C)C)c(NS(=O)(=O)c2ccc(F)cc2)c1C,10%,13,34,-9%
Cc1cc(S(=O)(=O)Nc2nc(CN3CCOCC3)nc3sc4c(c23)CCC4)cc(C)c1C,-3%,.,.,5%
O=S(=O)([O-])CCC[n+]1c(/C=C\Nc2ccccc2)oc2ccc(-c3ccccc3)cc21,8%,5,-6,?
O=C(c1ccc2c(=O)n3c(nc2c1)CCCCC3)N1CCc2ccccc21,15%,-3,37,17%
CC(=O)Nc1ccc(NC(=O)C(C)OC(=O)CSCc2cccc(Cl)c2)cc1 (stereo not drawn),25%,.,.,20%
O=C(NCCc1nccs1)C1CCC(=O)N(CCc2ccc(Cl)cc2)C1 (stereo not drawn),-2%,-1,-33,-12%
Cc1nnc(SCCn2c(N3CCN(C)CC3)nc3c2c(=O)[nH]c(=O)n3C)s1,.,-3,-15,-15%
Oc1ccc(Cl)cc1C1=NNC(c2ccc(Cl)cc2)C1 (stereo not drawn),?,30*,31*,?
CC(NC(=O)c1ccncc1)c1ccccc1 (stereo not drawn),-4%,-5,.,?
O=C(CSc1nnc(-c2ccco2)o1)N1CCOCC1,58%,7,20,72%
CSc1nc(Cl)c(Cc2ccc(OCC(C)C)cc2)c(N2CCOCC2)n1,?,-3,-5,?
Cc1ccc2cc(C(c3nnnn3CC3CCCO3)N3CCc4ccccc4C3)c(=O)[nH]c2c1 (stereo not drawn),?,-4,-5,151%
N#Cc1nc(Cc2ccccc2)oc1NCc1ccccc1Cl,?,48*,41*,.
O=C(NNC(=O)C1CC=CCC1C(=O)O)c1ccc(Cl)cc1 (stereo not drawn),9%,3,-5,109%
Cc1nc2ccccn2c1C(=O)N/N=C/c1cc(C)n(-c2ccc(Br)cc2)c1C,?,16*,29,?
Cc1ccc(-c2cc(C(=O)Nc3cccnc3)c3ccccc3n2)o1,.,8,7,4.7µM*
CC(=O)C12OC1CC1C3CCC4=CC(=O)CCC4(C)C3CCC12C (stereo not drawn),-4%,-2,-2,-2%
CN1C(=O)C(Cc2ccc(OCc3ccccc3)cc2)C(=O)N(C)C1=O,9%[0.00184 µM],38*,67*,4%
N#Cc1cccc(NC(=O)CC2CCCC2)c1,-11%,13,20,2%
Cc1c(CBr)[n+](=O)c2c(n1[O-])C(Br)CCC2Br (stereo not drawn),-1%,14*,17,2%
Brc1cc2c(cc1-c1nc3ccccc3s1)OCO2,34%,33*,65*,41%
Cc1ccc(Nc2nnc(-c3ccccc3N)o2)cc1C,110%,26*,41*,62%
C/C(Cn1nnc([N+](=O)[O-])n1)=N\NC(=O)c1ccccc1O,?,32*,52*,?
CCOC(=O)[C@@H]1[C@H]2COc3ccccc3[C@@H]2N2C(=O)N(c3cccc(Cl)c3)C(=O)[C@@]12C,-71%,-1,17,10µM*
CSCCC(NC(=O)c1ccco1)C(=O)NCC(c1ccco1)N1CCCCC1 (stereo not drawn),-29%,.,.,?
